Among the data in the supplement of paper PMC9262897, “Low-cost anti-mycobacterial drug discovery using engineered E. coli” (Nature Communications, 2022) are growth values, retold here.

± gives the standard deviation of the averaged measurements.

What all share (experiment): growth (OD600 after 10 h); higher = more growth (less inhibition)
Test [1] deals with E. coli TESEC Alr+ wild-type control. The settings on record: compound 0.1 mM; raw OD600 reference: median of DMSO wells 0.241, cell-free background 0.041. As to the method: (§1)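 TESEC Mtb Alr E. coli, or the Alr+ wild-type control, in 384-well plates with Prestwick library compounds at 0.1 mM and 1% DMSO, across arabinose induction levels of 1E3 to 1E7 nM. Growth is read as OD600 after 10 h at 37 °C in triplicate biological replicates.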

Test [2] has as its system E. coli TESEC Mtb Alr. Conditions: compound 0.1 mM. As to the method: as §1
For the next test, the system named is E. coli TESEC Mtb Asd. The settings on record: compound 0.1 mM. The method, then: (§2)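 TESEC E. coli strains in which the native enzyme is deleted and replaced by arabinose-inducible Mtb Asd, DapB, CysH or TrpD, each grown in its selective medium. Strains were screened against the Prestwick library at 0.1 mM and 1% DMSO in 384-well format at low and high arabinose induction. Growth is read as OD600 after 10 h in triplicate.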

The test system of another test is E. coli TESEC Mtb DapB. The settings on record: compound 0.1 mM. The method, then:
as §2

Test [3] deals with E. coli TESEC Mtb Alr. The settings on record: compound 0.1 mM. The method, then:
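TESEC Mtb Alr E. coli (ΔaraC ΔtolC ΔentC Δalr ΔdadX, arabinose-inducible Mtb Alr) or the Alr+ wild-type control strain, grown in defined M9-fructose medium without D-alanine in 96-well plates with Prestwick library compounds at 0.1 mM and 1% DMSO. Low Alr induction is 0.1 µM arabinose and high induction is 10 mM arabinose.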
This is another data set of the same source.

The mark [4] stands for this setting: arabinose 1000 nM, raw OD600 reference: median of DMSO wells 0.294, cell-free background 0.041.
[5] abbreviates: arabinose 10000 nM, raw OD600 reference: median of DMSO wells 0.264, cell-free background 0.041.
Setting [6] is: arabinose 100000 nM, raw OD600 reference: median of DMSO wells 0.201, cell-free background 0.041.
Where [7] appears, read: arabinose 1000000 nM, raw OD600 reference: median of DMSO wells 0.193, cell-free background 0.041.
Where [8] appears, read: arabinose 10000000 nM, raw OD600 reference: median of DMSO wells 0.146, cell-free background 0.041.
Setting [9] is: arabinose induction (level): High, raw OD600 reference: median of DMSO wells 0.331, cell-free background 0.041.
Where [10] appears, read: arabinose induction (level): Low, raw OD600 reference: median of DMSO wells 0.417, cell-free background 0.041.
[11] abbreviates: arabinose induction (level): High, raw OD600 reference: median of DMSO wells […], cell-free background 0.041.
Where [12] appears, read: arabinose induction (level): Low, raw OD600 reference: median of DMSO wells 0.227, cell-free background 0.041.
[13] abbreviates: arabinose 100 nM, raw OD600 reference: median of DMSO wells 0.413, cell-free background 0.052.
Where [14] appears, read: arabinose 10000000 nM, raw OD600 reference: median of DMSO wells […], cell-free background 0.052.

On to `CC[C@@H](C(N)=O)N1CCCC1=O` [Levetiracetam], for which the growth in test [1] was 0.247 ± 0.0084; in the test with E. coli TESEC Mtb Alr [2] (setting [4]), 0.304 ± 0.018; with E. coli TESEC Mtb Alr [2] (setting [5]) it was 0.264 ± 0.0095; in the test with E. coli TESEC Mtb Alr [2] (setting [6]) it was 0.205 ± 0.0055; with E. coli TESEC Mtb Alr [2] (setting [7]), 0.183 ± 0.0062; in the test with E. coli TESEC Mtb Alr [2] (setting [8]), 0.168 ± 0.0049. Besides, the growth stood at 0.256 ± 0.074 in the test with E. coli TESEC Mtb Asd (setting [9]); 0.313 ± 0.057 with E. coli TESEC Mtb Asd (setting [10]); 0.188 ± 0.0023 with E. coli TESEC Mtb DapB (setting [11]); 0.229 ± 0.023 with E. coli TESEC Mtb DapB (setting [12]); 0.409 ± 0.0085 in the test on E. coli TESEC Mtb Alr [3] (setting [13]); 0.364 ± 0.028 with E. coli TESEC Mtb Alr [3] (setting [14]).

In the case of `CN1[C@@H]2CC[C@H]1C[C@@H](OC(=O)[C@H](CO)c1ccccc1)C2` [Hyoscyamine (L)], the growth in test [1] is 0.243 ± 0.0078; in the test on E. coli TESEC Mtb Alr [2] (setting [4]), 0.293 ± 0.024; in the test on E. coli TESEC Mtb Alr [2] (setting [5]), 0.272 ± 0.0055; in the test with E. coli TESEC Mtb Alr [2] (setting [6]), 0.23 ± 0.011; with E. coli TESEC Mtb Alr [2] (setting [7]), 0.176 ± 0.005; with E. coli TESEC Mtb Alr [2] (setting [8]), 0.158 ± 0.011. Besides, the growth was 0.317 ± 0.073 in the test with E. coli TESEC Mtb Asd (setting [9]); 0.377 ± 0.074 with E. coli TESEC Mtb Asd (setting [10]); 0.191 ± 0.014 in the test with E. coli TESEC Mtb DapB (setting [11]); 0.29 ± 0.023 with E. coli TESEC Mtb DapB (setting [12]); 0.415 ± 0.02 with E. coli TESEC Mtb Alr [3] (setting [13]); 0.34 ± 0.02 with E. coli TESEC Mtb Alr [3] (setting [14]).

In the case of `O=c1c2ccccc2[se]n1-c1ccccc1` [Ebselen], the growth was 0.067 ± 0.0015 in test [1]; 0.295 ± 0.02 in the test with E. coli TESEC Mtb Alr [2] (setting [4]); 0.261 ± 0.0064 in the test with E. coli TESEC Mtb Alr [2] (setting [5]); 0.236 ± 0.027 in the test with E. coli TESEC Mtb Alr [2] (setting [6]); 0.224 ± 0.017 in the test with E. coli TESEC Mtb Alr [2] (setting [7]); 0.164 ± 0.0046 in the test on E. coli TESEC Mtb Alr [2] (setting [8]). In addition, the growth was found to be 0.0698 ± 0.0046 with E. coli TESEC Mtb Asd (setting [9]); 0.061 ± 0.008 in the test on E. coli TESEC Mtb Asd (setting [10]); 0.22 ± 0.027 in the test on E. coli TESEC Mtb DapB (setting [11]); 0.249 ± 0.014 in the test on E. coli TESEC Mtb DapB (setting [12]); 0.355 ± 0.009 in the test on E. coli TESEC Mtb Alr [3] (setting [13]); 0.346 ± 0.0078 in the test on E. coli TESEC Mtb Alr [3] (setting [14]).

As to `COc1ccc(C(=O)N2CCCC2=O)cc1` [Aniracetam], the growth in test [1] amounted to 0.25 ± 0.0051; in the test on E. coli TESEC Mtb Alr [2] (setting [4]), 0.3088 ± 0.0018; in the test with E. coli TESEC Mtb Alr [2] (setting [5]) it was 0.246 ± 0.01; in the test with E. coli TESEC Mtb Alr [2] (setting [6]), 0.236 ± 0.021; in the test on E. coli TESEC Mtb Alr [2] (setting [7]) it was 0.172 ± 0.0084; in the test with E. coli TESEC Mtb Alr [2] (setting [8]), 0.167 ± 0.0026. The growth came out at 0.235 ± 0.057 with E. coli TESEC Mtb Asd (setting [9]); 0.309 ± 0.058 in the test on E. coli TESEC Mtb Asd (setting [10]); 0.214 ± 0.0098 with E. coli TESEC Mtb DapB (setting [11]); 0.246 ± 0.011 in the test on E. coli TESEC Mtb DapB (setting [12]); 0.405 ± 0.011 with E. coli TESEC Mtb Alr [3] (setting [13]); 0.343 ± 0.012 in the test on E. coli TESEC Mtb Alr [3] (setting [14]).

For the molecule `CC(C)N(CCC(C(N)=O)(c1ccccc1)c1ccccn1)C(C)C` (configuration not stated) [Disopyramide], the growth worked out at 0.2355 ± 0.0022 in test [1]; 0.285 ± 0.018 with E. coli TESEC Mtb Alr [2] (setting [4]); 0.25 ± 0.0026 in the test on E. coli TESEC Mtb Alr [2] (setting [5]); 0.195 ± 0.0071 with E. coli TESEC Mtb Alr [2] (setting [6]); 0.171 ± 0.0034 with E. coli TESEC Mtb Alr [2] (setting [7]); 0.14 ± 0.0064 in the test with E. coli TESEC Mtb Alr [2] (setting [8]). In addition, the growth was 0.313 ± 0.084 in the test on E. coli TESEC Mtb Asd (setting [9]); 0.408 ± 0.057 with E. coli TESEC Mtb Asd (setting [10]); 0.175 ± 0.0095 with E. coli TESEC Mtb DapB (setting [11]); 0.195 ± 0.02 with E. coli TESEC Mtb DapB (setting [12]); 0.41 ± 0.0056 with E. coli TESEC Mtb Alr [3] (setting [13]); 0.351 ± 0.007 in the test on E. coli TESEC Mtb Alr [3] (setting [14]).

Consider `CN(C)C(=O)Oc1cccc([N+](C)(C)C)c1` [Neostigmine bromide], for which the growth in test [1] was determined as 0.256 ± 0.0033; in the test on E. coli TESEC Mtb Alr [2] (setting [4]), 0.316 ± 0.0053; in the test on E. coli TESEC Mtb Alr [2] (setting [5]) it was 0.273 ± 0.0057; in the test with E. coli TESEC Mtb Alr [2] (setting [6]), 0.225 ± 0.033; in the test on E. coli TESEC Mtb Alr [2] (setting [7]), 0.19 ± 0.0043; in the test with E. coli TESEC Mtb Alr [2] (setting [8]), 0.168 ± 0.0075. Also, the growth with E. coli TESEC Mtb Asd (setting [9]) came out at 0.222 ± 0.028; in the test with E. coli TESEC Mtb Asd (setting [10]) it was 0.331 ± 0.14; in the test on E. coli TESEC Mtb DapB (setting [11]), 0.204 ± 0.0094; with E. coli TESEC Mtb DapB (setting [12]), 0.232 ± 0.064; in the test on E. coli TESEC Mtb Alr [3] (setting [13]), 0.404 ± 0.012; in the test with E. coli TESEC Mtb Alr [3] (setting [14]), 0.339 ± 0.011.
